# In all, about 110,000 compounds were measured (“z-score”: median about -0.1, highest 2% from about 2 on). This excerpt belongs to a sample that is enriched for the highest values. Calls of active or inactive are those of the source.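 How the source made its calls: active means z-score in the third read window above 3 or below -3; inactive means the rest.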
# Target: Metabotropic glutamate receptor 8 (Rattus norvegicus) (UniProt P70579)
# Test: rat mGluR8 modulators via GIRK flux, primary screen, cell-based, thallium flux, HTS (AID 488969)
# Conditions: HEK293 rat mGluR8, GIRK (G protein-gated inwardly rectifying potassium channel) thallium flux, FluoZin2; at 10 µM; stronger effect = higher value; submaximal glutamate (EC20) added with thallium
# Metabotropic glutamate receptor 8 (Rattus norvegicus), sequence (P70579 whole entry, looked up): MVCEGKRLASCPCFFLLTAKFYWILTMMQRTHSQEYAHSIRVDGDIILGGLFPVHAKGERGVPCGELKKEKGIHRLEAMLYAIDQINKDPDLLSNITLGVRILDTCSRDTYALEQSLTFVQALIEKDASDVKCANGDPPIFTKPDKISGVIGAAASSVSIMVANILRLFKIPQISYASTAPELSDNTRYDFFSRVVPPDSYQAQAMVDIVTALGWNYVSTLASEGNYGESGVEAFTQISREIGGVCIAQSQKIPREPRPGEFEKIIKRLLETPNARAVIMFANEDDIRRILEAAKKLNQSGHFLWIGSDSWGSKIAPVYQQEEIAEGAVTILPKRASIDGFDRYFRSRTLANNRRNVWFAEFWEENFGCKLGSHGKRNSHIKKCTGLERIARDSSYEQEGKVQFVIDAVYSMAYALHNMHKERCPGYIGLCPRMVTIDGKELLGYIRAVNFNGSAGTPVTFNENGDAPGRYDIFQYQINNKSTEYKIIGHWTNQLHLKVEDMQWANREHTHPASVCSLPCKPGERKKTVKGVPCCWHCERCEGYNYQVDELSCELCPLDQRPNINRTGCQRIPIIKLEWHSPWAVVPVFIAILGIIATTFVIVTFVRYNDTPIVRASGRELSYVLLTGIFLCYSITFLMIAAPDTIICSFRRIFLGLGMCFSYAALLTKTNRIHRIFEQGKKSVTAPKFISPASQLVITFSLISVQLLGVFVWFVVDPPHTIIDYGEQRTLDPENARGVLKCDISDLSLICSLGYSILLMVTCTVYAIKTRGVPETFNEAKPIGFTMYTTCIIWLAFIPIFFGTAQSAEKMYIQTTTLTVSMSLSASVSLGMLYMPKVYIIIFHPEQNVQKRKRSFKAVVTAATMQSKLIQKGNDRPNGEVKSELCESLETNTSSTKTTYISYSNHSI
row,Compound,z-score
1,COC(=O)C1=NN(C(=O)c2ccc(Cl)cc2)C(O)(c2ccccc2)C1 (stereo unspecified),11.5 (active)
2,Cc1ccccc1OCC(=O)O/N=C(\N)Cc1ccc(Cl)cc1,-0.483
3,CCCOC(=O)c1ccc(NS(=O)(=O)c2cccs2)cc1,0.0163
4,CCOC(=O)C1CCN(C(=O)c2cc(OCC)c(OCC)c(OCC)c2)CC1,0.856
5,O=C(NNS(=O)(=O)c1cc(Cl)cc(Cl)c1)c1sccc1-n1cccc1,1.93
6,C#CC1(O)CC(C)N(C)C(C)C1 (stereo unspecified),-0.0403
7,N=C1/C(=C/c2cccn2-c2ccc([N+](=O)[O-])cc2)C(=O)N=C2SC=CN12,-0.214
8,COCCN=c1scc(-c2ccccc2)n1/N=C/c1c[nH]c2ccccc12,2.05
9,CCCc1nc2oc3c(NCCN(C)C)ncnc3c2c2c1CCCC2,0.466
10,Cc1noc(C)c1S(=O)(=O)N1CCN(c2ccccc2)CC1,-0.073
11,CC(Oc1ccc(Cl)cc1)C(=O)N/N=C/c1ccsc1 (stereo unspecified),11.6 (active)
12,NS(=O)(=O)c1ccc(CCNC(=S)Nc2ccccc2)cc1,-0.217
13,Cc1ccc(CSc2ncnc3c2cnn3Cc2ccccc2)cc1,-0.449
14,CN(Cc1ccc(-n2cccn2)cc1)C(=O)c1cnn2c1NC(c1ccco1)CC2C(F)(F)F (stereo unspecified),-0.35
15,COc1ccccc1-n1cnnc1SCC(=O)N1CC(=O)Nc2ccccc21,-0.0356
16,CC1CCN(c2ccc(NC(=S)NC(=O)c3ccc(-c4cccc([N+](=O)[O-])c4)o3)cc2)CC1,-0.0494
17,CCCCNC(=O)CSc1nc2ccc(N3CCOCC3)cc2c(=O)n1CCc1ccccc1,1.19
18,COC(=O)Nc1ccc(OCc2ccccc2)cc1,0.466
19,Cc1noc(C)c1COc1cccc(C(=O)OCC(=O)NC(=O)c2ccc(OC(F)F)cc2)c1,-0.262
20,Cc1cccc(C)c1OCC(O)CN1CCC(CN2C(=O)c3cccc4cccc(c34)C2=O)CC1 (stereo unspecified),2.99
21,CCSc1nc2cc(C(=O)OC)ccc2c(=O)n1CC,0.836
22,O=C1N/C(=C\c2ccc(N3CCOCC3)c(F)c2)C(=O)N1Cc1ccccc1,-0.434
23,O=C(NCCC1=CCCCC1)C1CCCN(S(=O)(=O)c2cccnc2)C1 (stereo unspecified),0.742
24,Cc1ccc(NC(=O)CSCC#N)cc1Cl,-0.0832

row,Compound,z-score
1,CC(C)CCNc1nc2c(cc1C#N)COC(C)(C)C2,-0.377
2,O=C(Nc1ccc(Oc2ccc3ccccc3c2)cc1)c1ccco1,0.388
3,Cn1c(NC(=O)c2cccs2)c(-c2cccs2)c(=O)c2ccccc21,0.899
4,Cc1ccc(NC(=O)c2ccncc2)cc1[N+](=O)[O-],-0.142
5,O=C(NC(Nc1nc2ccc([N+](=O)[O-])cc2s1)(C(F)(F)F)C(F)(F)F)c1ccccc1,6.52 (active)
6,CC(=O)NCC(=O)N(c1ccccc1)C1(C(=O)NC2CCCCC2)CCCCC1,0.432
7,CC(=O)c1cccc(NC(=O)c2ccco2)c1,-0.295
8,CN(CC(=O)Nc1cccnc1)S(=O)(=O)c1ccccc1,-0.0827
9,COc1cccc(C2c3c(oc4ccccc4c3=O)C(=O)N2CCCN(C)C)c1OC (stereo unspecified),-0.0845
10,O=C(NNc1c2ccccc2nc2ccccc12)c1ccc(O)cc1,2.21
11,O=C(Cc1ccc(Cl)cc1)Nc1ccc(N2CCN(C(=O)c3ccco3)CC2)cc1,0.107
12,O=C(Nc1nc(-c2ccc(Cl)s2)cs1)c1ccccc1,0.171
13,COc1cccc(Nc2nc(C)cc(C)c2C#N)c1,-0.0986
14,Fc1ccc(CNC(=S)Nc2ccc(Cl)cc2Cl)cc1,0.134
15,O=C1CCC(/C=C/c2ccccc2)=NN1Cc1ccc(Cl)c(Cl)c1,13.4 (active)
16,CCOC(=O)N1CCC(NCCNC(=O)c2ccccc2)CC1,0.292
17,CCCCc1ccc(Nc2ncnc3nc[nH]c23)cc1,2.82
18,Cc1ccc(S(=O)(=O)NCCCCC(NC(=O)OC(C)(C)C)C(=O)O)cc1 (stereo not drawn) (tested in a mixture with another compound),-0.148
19,N#Cc1nc(-c2ccccc2)oc1NCC1CCCO1 (stereo unspecified),-0.084
20,CCOC(=O)c1sc2nc(CSc3nc4ccccc4n3CC)[nH]c(=O)c2c1C,2.68
21,Cc1ccc(NC(=O)CSC(N)=O)cc1Cl,5.44 (active)
22,FC(F)Sc1ccc(NC(=S)NC2CCCCC2)cc1,-0.326
23,CCc1ccc(N2C(=O)C(Cl)=C(N3CCOCC3)C2=O)cc1,-0.428
24,O=C(CN(Cc1ccccc1)C(=O)CSc1nnc(COc2ccccc2)o1)NC1CCCC1,0.0593

row,Compound,z-score
1,O=C(Cc1ccc([N+](=O)[O-])cc1)Nc1nnc(C2CC2)s1,1.17
2,CCCOc1ccc(C(=O)NNC(=S)NC(C)=O)cc1,0.435
3,CCNC(=S)SCCOc1ccc(C)cc1,0.376
4,CC(C)CCn1c(Cl)nc2c1c(=O)n(C)c(=O)n2C,2.04
5,Cc1ccc(Nc2nc(N)c([N+](=O)[O-])c(NCc3ccco3)n2)cc1,-0.288
6,CCN(CC)C(=O)COc1ccc2oc(C)c(C(=O)OC)c2c1,3.23 (active)
7,CCCCNC(=S)N/N=C1\CCCCc2ccccc21,2.17
8,O=C(Cc1c[nH]c2ccccc12)NCc1ccc(Cl)cc1,0.348
9,CN(CC(=O)NC(=O)NCc1ccccc1)Cc1ccc(Cl)cc1,-0.334
10,CCOc1cc(C)c(S(=O)(=O)NC2CCCCC2)cc1C,-0.571
11,CC1(C)NC(=O)N(CC(O)COc2ccc(-c3ccc(C#N)cc3)cc2)C1=O (stereo unspecified),5.36 (active)
12,O=C1Cc2ccccc2Sc2ccc(Cl)cc21,-0.097
13,COc1ccc(OC)c(NC(=O)CSc2nc(C)cs2)c1,0.389
14,CCCOc1ccc(N2C(=O)CC(N3CCN(c4ccccc4OC)CC3)C2=O)cc1 (stereo unspecified),-0.446
15,S=C(NCCSCc1ccc(Cl)cc1Cl)Nc1ccccc1,-0.181
16,CNC(=O)C1=C(C)Nc2nc3ccccc3n2C1c1cccc(OC)c1 (stereo unspecified),-0.775
17,OCCCCNCc1ccc(OCc2ccccc2Cl)cc1,2.17
18,Cc1cnc(NC(=O)COc2cccc3c2OC(C)(C)C3)s1,0.713
19,Cc1nn(Cc2ccc(Br)cc2)c(C)c1NC(=O)c1nn(C)cc1Cl,-0.296
20,Cc1csc(NC(=O)CSc2nnc(CCNC(=O)c3cccs3)n2C)n1,-0.0983
21,Cc1ccc(S(=O)(=O)N2CCN(C(=O)N(c3ccccc3)c3ccccc3)CC2)cc1,-0.559
22,CCc1cc(-c2n[nH]c(=S)n2Cc2ccccc2)cs1,0.464
23,COc1ccc(CNC(=S)Nc2ccc(OC)cc2)cc1,0.711
24,O=C(Nc1cnc2ccccn2c1=O)c1ccc(F)cc1,-0.0283

row,Compound,z-score
1,CCOc1ccc(NC(=O)Nc2ccc(N(C)C(C)=O)cc2)cc1,0.478
2,CC(=O)Nc1ccc(S(=O)(=O)NC2(C(F)(F)F)NC(=O)N(C3CCCCC3)C2=O)cc1 (stereo unspecified),-0.0965
3,CCCCn1c(SCC(=O)N2CCC(C)CC2)nc2ccsc2c1=O,-1.86
4,Cc1cc(C)c2oc(-c3cccc(NC(=O)c4ccc(F)cc4)c3)nc2c1,-0.0725
5,CCN(CC)CCNC(=O)CS(=O)Cc1nc(-c2ccc(Cl)cc2)oc1C (stereo unspecified),2.41
6,COc1ccc2cc(S(=O)(=O)NCCCN3CCOCC3)ccc2c1,-0.0146
7,O=S(=O)(c1ccc(N2CCC(c3ccc(Cl)cc3)=N2)cc1)N(CCO)CCO,-0.748
8,CCC1CCCN1Cn1cnc2c([nH]c3ccc(OC)cc32)c1=O (stereo unspecified),6.77 (active)
9,CC1CN(S(=O)(=O)c2ccc(C(=O)Nc3nnc(-c4ccc5c(c4)CCCC5)o3)cc2)CC(C)O1 (stereo unspecified),2.42
10,Cc1cc(C(=O)COc2nncc3ccccc23)c(C)n1C,0.0547
11,COC(=O)c1ccc(Oc2nc3c(c(=O)n(C)c(=O)n3C)n2CCC(C)C)cc1,1.63
12,O=C(Nc1ccccc1)N1CCN(c2ccc(C(F)(F)F)cn2)CC1,-0.362
13,Cn1c(-c2cc3c(C(F)(F)F)nn(C)c3s2)n[nH]c1=S,-0.114
14,O=C(NC(=S)N1CCN(c2ccc(F)cc2)CC1)C12CC3CC(CC(C3)C1)C2,2.89
15,COC(=O)c1ccc(NC(=S)Nc2ccccc2)cc1,0.0759
16,COc1cc(CNc2ccc(N3CCCC3)cc2)ccc1OCc1ccccc1F,-0.289
17,CCN(CC)C(=O)CSc1nnc(-c2ccccc2)c(-c2ccccc2)n1,-0.489
18,Cc1cc2occ(CC(=O)NC3CCCc4ccccc43)c2cc1C (stereo unspecified),0.0042
19,CC(C)(C)C1CCC2(CC1)C(Nc1cccc(C(F)(F)F)c1)=NC(=S)N2CC#N (stereo unspecified),2.58
20,Cc1ccc(-c2n[nH]c(=S)n2/N=C/c2ccc(C)o2)cc1,-1.27
21,CC(C)NCCCOc1ccc(C(C)(C)c2ccccc2)cc1,0.192
22,CCCOc1ccc(C(=O)NC(=S)Nc2nc(C)c(C(=O)N(C)C)s2)cc1,0.54
23,CN(CCc1ccccn1)S(=O)(=O)c1ccccc1F,0.185
24,CS(=O)(=O)Nc1ccc2c(c1)nc1n2CCOC1,-0.149

row,Compound,z-score
1,O=C(CSc1nc2ccccc2n1CCc1ccccc1)NC1CCS(=O)(=O)C1 (stereo unspecified),2.39
2,Cc1nc2ccc(NS(=O)(=O)c3ccc(C)c(C)c3)cc2s1,-0.187
3,CC(C)c1nc(=S)n(-c2ccccc2)[nH]1,4.41 (active)
4,COc1ccc2c(c1)-c1c(sn(-c3ccccc3)c1=S)C(C)(C)N2,-0.192
5,CC(=O)Oc1ccc2oc(=O)c3c(c2c1)CCCN3C(=O)CN1CCN(c2ncccn2)CC1,-0.26
6,CCCC(=O)Nc1sc2c(c1C(=O)OC)C(C(=O)OC)CC2 (stereo unspecified),-0.0731
7,CCOC(=O)NC(Nc1ccc(S(N)(=O)=O)cc1)(C(=O)OCC)C(F)(F)F (stereo unspecified),0.00287
8,CC1CCN(C(=O)CSc2nnc(CNC(=O)c3ccco3)o2)CC1,2.28
9,CC1=C(C(=O)OCc2ccccc2)C(c2cccnc2)n2nnnc2N1 (stereo unspecified),0.152
10,COc1ccc(N2C(=O)CC(c3ccc(OC(C)C)cc3)C2=O)cc1 (stereo unspecified),-0.209
11,CCOC(=O)CC1C(=O)NCCN1Cc1cccc(OC)c1 (stereo unspecified),-0.139
12,O=C(CCC1CCCC1)NC1CCCCC1,-0.0138
13,CCOc1ccccc1C(=O)N[C@H](C(=O)Nc1nc2c(s1)CCCC2)C(C)C,0.39
14,COc1ccc(C(=O)NC(=S)Nc2ccccc2N2CCCCC2)cc1[N+](=O)[O-],0.366
15,N/C(=N\OC(=O)CSc1ccccc1)c1cccc([N+](=O)[O-])c1,-0.477
16,CN1CCN(C(=O)CN(Cc2ccc(Cl)cc2)S(C)(=O)=O)CC1,0.244
17,CCOC(=O)C1=NNC(C(=O)c2ccc(C)cc2)C1c1ccc(C)cc1 (stereo unspecified),-0.512
18,CCC(C)NC(=O)CCc1c(C)nc2nc(-c3cc(OC)cc(OC)c3)nn2c1C (stereo unspecified),-0.148
19,O=C(NCc1ccco1)c1cccc(S(=O)(=O)N2CCc3ccccc32)c1,-0.341
20,C/C(CCC12CC3CC(CC(C3)C1)C2)=N\NC(N)=S,-0.636

# — PubChem BioAssay AID488969 (Vanderbilt High Throughput Screening Facility, 2010)
